Measurements from PubChem BioAssay (Tox21).
Where “and” joins values, the source holds several entries; their conditions need not be identical. Equal values may be shown once. Records with an inconclusive call do not appear. Calls of active or inactive are those of the source. Unless noted, calls come from the whole dose curve; as a rule, active = well fitted curve in the direction sought with a large enough effect in the repeat runs; inconclusive = weak or mixed curves; inactive = no such curve, though single readings can be large; an effect the other way counts as inactive or inconclusive.

Legend:
Aromatase (Homo sapiens) = Aromatase (Homo sapiens) (UniProt P11511); test: qHTS assay to identify aromatase inhibitors (AID 743083); note: nearly all actives have a fitted effect of over 55% in size; note: potency is the fitted concentration of half-maximal effect
Sequence of Aromatase (Homo sapiens) (P11511 whole entry, looked up): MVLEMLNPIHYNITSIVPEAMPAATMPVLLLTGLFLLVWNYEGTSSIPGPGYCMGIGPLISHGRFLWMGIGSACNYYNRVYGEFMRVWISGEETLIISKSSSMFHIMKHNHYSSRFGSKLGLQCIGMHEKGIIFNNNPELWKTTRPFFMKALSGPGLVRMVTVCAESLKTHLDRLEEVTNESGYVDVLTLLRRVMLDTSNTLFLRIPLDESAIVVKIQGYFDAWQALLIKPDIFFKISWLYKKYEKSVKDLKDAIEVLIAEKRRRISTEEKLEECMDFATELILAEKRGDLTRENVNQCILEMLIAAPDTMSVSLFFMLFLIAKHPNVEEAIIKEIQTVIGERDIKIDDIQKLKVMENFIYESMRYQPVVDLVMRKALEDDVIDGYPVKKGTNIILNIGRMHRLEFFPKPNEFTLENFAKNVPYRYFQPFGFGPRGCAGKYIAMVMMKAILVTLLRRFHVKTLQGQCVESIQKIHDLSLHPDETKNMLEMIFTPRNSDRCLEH

[1] = qHTS assay to identify small molecule antagonists of the estrogen related receptor (ERR) signaling pathway (AID 1224819; note: nearly all actives have a fitted effect of over 50% in size; note: potency is the fitted concentration of half-maximal effect;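 for activity change, negative = inhibition: luminescence from an ERR-driven luciferase reporter measured with One-Glo reagent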)
In short: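 Luminescence readout (One-Glo, 30 min, RT) of ERR cell line after 18 h compound exposure at 37 C; cells seeded 2,000/well, pre-incubated 6 h, compounds pinned from DMSO stocks.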

[2] = qHTS assay to identify small molecule agonists of the estrogen related receptor (ERR) signaling pathway (AID 1224820)
In short: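 Following a 6 h settling period, 2,000 ERR cells per well receive DMSO-dissolved compounds by pin tool and incubate 18 h at 37 C; agonist activity is scored from One-Glo luminescence read 30 min post-addition.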

[3] = test system: estrogen-related receptor alpha (ERRalpha) with PGC-1alpha coactivator, human; test: qHTS assay to identify small molecule antagonists of the estrogen related receptor signaling pathway with the pleiotropic PPARgamma coactivator (PGC) (AID 1224821; calls by dose curve; note: nearly all actives have a fitted effect of over 50% in size; note: potency is the fitted concentration of half-maximal effect;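 for activity change, negative = inhibition: lower luminescence signal means antagonism of PGC/ERR signalling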)
In short: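 Screening used NTP's PGC/ERR cells, dosed via pin tool with compound in DMSO alongside positive and negative controls. After 18 h at 37 C, One-Glo reagent sat 30 min at room temperature before luminescence detection.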

[4] = qHTS assay to identify small molecule antagonists of the estrogen related receptor signaling pathway with the pleiotropic PPARgamma coactivator (PGC) cell viability counter screen (AID 1224822)
In short: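 Fluorescence read-out of CellTiter-Fluor after 30 min at 37 C; PGC/ERR cells, 2,000 per well, had been exposed to DMSO-dissolved compounds for 17.5 h following a 6 h pre-incubation.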

[5] = qHTS assay to identify small molecule agonists of the estrogen related receptor signaling pathway with the pleiotropic PPARgamma coactivator (PGC) from Tox21 10K library (AID 1224842); note: nearly all actives have a fitted effect of over 15% in size
In short: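 PGC/ERR reporter cells (NTP line) were seeded 2,000 per well, rested 6 h at 37 C/5% CO2, then pin-dosed with compounds in DMSO for 18 h at 37 C; luciferase read by One-Glo luminescence after 30 min at room temperature.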

[6] = qHTS assay to identify small molecule agonists of the estrogen related receptor (ERR) signaling pathway from Tox21 library (AID 1224849; calls by dose curve; note: nearly all actives have a fitted effect of over 15% in size); conditions: ERR reporter cell line, ONE-Glo luciferase, 18 h; at 92.4 µM (top of the series) unless noted
In short: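 Luminescence readout (ONE-Glo, 30 min RT) after 18 h compound exposure at 37 C of NTP-supplied ERR reporter cells; cells were plated 6 h before compound addition by pin tool.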

[7] = A CellTox Green Cytotoxicity Assay to monitor cytotoxicity in HepG2 cells - 0 hour (AID 1224882); note: nearly all actives have a fitted effect of over 35% in size; note: potency is the fitted concentration of half-maximal effect
In short: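 HepG2, 600 cells/well premixed w/ CellTox Green; 5 h settle, 37 C/5% CO2; pintool cpd add (DMSO); 37 C, 40 h; fluorescence read at 0, 8, 16, 24, 32, 40 h.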

[8] = qHTS assay to identify small molecule HDAC inhibitors (AID 1259364);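 note: wild-type HCT-116 cells with endogenous class I/II HDAC activity; top concentration of the series differs between compounds; nearly all actives have a fitted effect of over 45% in size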
In short: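 HCT-116 (wild type), 1,500 cells/well, overnight; compound 2 hr 37C 5% CO2; HDAC-Glo I/II reagent 30 min RT; luminescence readout.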

[9] = qHTS assay to identify small molecule agonists of the sonic hedgehog signaling (Shh) pathway (AID 1259368; calls by dose curve;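 note: NIH/3T3-derived 3T3Gli1-Luc cells carrying a stable Gli1-driven firefly luciferase reporter; nearly all actives have a fitted effect of over 15% in size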)
In short: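 Read-out: firefly luciferase luminescence from a Gli1 response element reporter stably integrated in NIH/3T3-derived 3T3Gli1-Luc cells, measured 30 min at room temperature after reagent addition. Compound exposure lasted 24 hr at 37 C, 5% CO2.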

[10] = Caspase-3/7 induction in HepG2 cells by small molecules, qHTS assay (AID 1346978); note: nearly all actives have a fitted effect of over 15% in size; note: potency is the fitted concentration of half-maximal effect
In short: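 Wild-type HepG2 cells (2,000/well) were settled 5 h at 37 C, 5% CO2, then exposed to compounds in DMSO for 17 h. Caspase-3/7 activity was read by luminescence 30 min after adding Caspase-Glo 3/7 reagent at room temperature.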

[11] = Caspase-3/7 induction in CHO-K1 cells by small molecules, qHTS assay (AID 1346980); note: nearly all actives have a fitted effect of over 15% in size
In short: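 Wild-type cells were seeded at 1,500 per well and settled 5 hr at 37 C, 5% CO2, then exposed to DMSO-dissolved compounds for 17 hr. Caspase-Glo 3/7 reagent was added, and luminescence was read after 30min at room temperature.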

[12] = target: Acetylcholinesterase (Homo sapiens) (UniProt P22303); test: Acetylcholinesterase (AChE) small molecule antagonists: colormetric cell-based qHTS assay (AID 1347395; calls by dose curve; note: nearly all actives have a fitted effect of over 30% in size; note: potency is the fitted concentration of half-maximal effect)
Sequence of Acetylcholinesterase (Homo sapiens) (P22303 whole entry, looked up): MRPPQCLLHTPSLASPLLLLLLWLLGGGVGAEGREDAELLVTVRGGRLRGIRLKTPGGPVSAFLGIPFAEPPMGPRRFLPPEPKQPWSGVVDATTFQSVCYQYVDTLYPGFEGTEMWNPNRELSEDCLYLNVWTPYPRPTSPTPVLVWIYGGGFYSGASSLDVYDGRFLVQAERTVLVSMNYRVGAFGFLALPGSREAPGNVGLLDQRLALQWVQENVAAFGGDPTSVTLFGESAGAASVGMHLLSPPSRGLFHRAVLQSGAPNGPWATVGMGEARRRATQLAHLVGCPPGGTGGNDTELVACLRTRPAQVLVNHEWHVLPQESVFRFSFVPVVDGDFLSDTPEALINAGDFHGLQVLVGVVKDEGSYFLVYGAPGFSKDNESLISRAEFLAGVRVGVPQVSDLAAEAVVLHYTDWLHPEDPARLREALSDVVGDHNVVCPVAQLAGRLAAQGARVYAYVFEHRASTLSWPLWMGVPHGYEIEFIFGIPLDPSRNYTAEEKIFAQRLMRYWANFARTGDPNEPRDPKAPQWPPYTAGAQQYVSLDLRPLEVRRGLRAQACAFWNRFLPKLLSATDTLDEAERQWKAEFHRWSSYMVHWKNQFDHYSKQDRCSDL
In short: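 Homogeneous whole-cell format. SH-SY5Y cells seeded overnight, dosed with compound (30 min, 37 C, 5% CO2), then given DTNB/acetylthiocholine cocktail for 90 min at 37 C; colorimetric signal.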

[13] = target: Acetylcholinesterase (Homo sapiens) (UniProt P22303); test: Acetylcholinesterase (AChE) small molecule antagonists: enzyme-based qHTS assay (AID 1347397; calls by dose curve; note: nearly all actives have a fitted effect of over 55% in size; note: potency is the fitted concentration of half-maximal effect); conditions: Potency: AChE enzyme activity inhibition; outcome: AChE enzyme activity inhibition
In short: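 Compound or DMSO vehicle was pin-transferred onto recombinant human AChE (50 mU/mL as dispensed) and left 30 min at room temperature. Acetylthiocholine with DTNB then started the reaction, read colorimetrically 10 min later.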

[14] = target: Acetylcholinesterase (Homo sapiens) (UniProt P22303); test: Acetylcholinesterase (AChE) small molecule antagonists: fluorescence cell-based qHTS assay (AID 1347398; calls by dose curve; note: nearly all actives have a fitted effect of over 50% in size; note: potency is the fitted concentration of half-maximal effect); conditions: Potency: AChE activity; outcome: AChE activity
In short: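 Using neuroblastoma SH-SY5Y cells as the enzyme source, test chemicals are preincubated 30 min at 37 C; AChE-driven acetylthiocholine cleavage is then quantified by thiocholine-dependent Thiolite Green fluorescence after 40 min at room temperature.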

[15] = target: Acetylcholinesterase (Homo sapiens) (UniProt P22303); test: Acetylcholinesterase (AChE) small molecule antagonists: enzyme-based qHTS assay with human liver microsomes (AID 1347399; calls by dose curve; note: nearly all actives have a fitted effect of over 60% in size; note: potency is the fitted concentration of half-maximal effect); conditions: Potency: qHTS inhibition; outcome: qHTS inhibition
In short: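 Recombinant human AChE (50 mU/mL in the enzyme mix) and human liver microsomes (0.25 mg/mL final) were preincubated with compound and NADPH (0.25 mg/mL final) for 30 min at 37 C. Acetylthiocholine/DTNB was then added; thiocholine was read colorimetrically after 10 min at room temperature.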

[16] = qHTS assay to identify small molecule antagonists of the retinoic acid receptor (RAR) signaling pathway (AID 1159552; note: nearly all actives have a fitted effect of over 50% in size; note: potency is the fitted concentration of half-maximal effect)
In short: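 Antagonism of retinol-induced RARE reporter activity was measured in C3RL4 cells. Exposure to compounds and 1 uM final retinol lasted 6 hr at 37 C, with luminescence as endpoint.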

[17] = qHTS assay to identify small molecule antagonists of the estrogen related receptor (ERR) signaling pathway - cell viability counter screen (AID 1224818)
In short: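 Fluorescence from CellTiter-Fluor, read 30 min after reagent addition at 37 C, measured viability of ERR cells exposed to compounds for 17.5 h. Cells had settled 6 h before dosing.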

[18] = qHTS assay to identify small molecule agonists of H2AX (AID 1224845; active = well fitted activation curve with a large enough effect in the signal ratio in the repeat runs, not every such curve was filed as active; the % refers to the signal ratio; note: potency is the fitted concentration of half-maximal effect)
In short: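 Wild-type CHO-K1 cells plated overnight, then exposed 3 hr at 37C to compounds at 15 concentrations (0.76% DMSO). Lysed, then HTRF anti-pH2AX(S139)-cryptate/anti-H2AX-d2 detection after 24 hr at room temperature; emissions 665 and 620 nm.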

[19] = target: Aryl hydrocarbon receptor (Homo sapiens) (UniProt P35869); test: qHTS assay to identify small molecule that activate the aryl hydrocarbon receptor (AhR) signaling pathway (AID 743085)
Sequence of Aryl hydrocarbon receptor (Homo sapiens) (P35869 whole entry, looked up): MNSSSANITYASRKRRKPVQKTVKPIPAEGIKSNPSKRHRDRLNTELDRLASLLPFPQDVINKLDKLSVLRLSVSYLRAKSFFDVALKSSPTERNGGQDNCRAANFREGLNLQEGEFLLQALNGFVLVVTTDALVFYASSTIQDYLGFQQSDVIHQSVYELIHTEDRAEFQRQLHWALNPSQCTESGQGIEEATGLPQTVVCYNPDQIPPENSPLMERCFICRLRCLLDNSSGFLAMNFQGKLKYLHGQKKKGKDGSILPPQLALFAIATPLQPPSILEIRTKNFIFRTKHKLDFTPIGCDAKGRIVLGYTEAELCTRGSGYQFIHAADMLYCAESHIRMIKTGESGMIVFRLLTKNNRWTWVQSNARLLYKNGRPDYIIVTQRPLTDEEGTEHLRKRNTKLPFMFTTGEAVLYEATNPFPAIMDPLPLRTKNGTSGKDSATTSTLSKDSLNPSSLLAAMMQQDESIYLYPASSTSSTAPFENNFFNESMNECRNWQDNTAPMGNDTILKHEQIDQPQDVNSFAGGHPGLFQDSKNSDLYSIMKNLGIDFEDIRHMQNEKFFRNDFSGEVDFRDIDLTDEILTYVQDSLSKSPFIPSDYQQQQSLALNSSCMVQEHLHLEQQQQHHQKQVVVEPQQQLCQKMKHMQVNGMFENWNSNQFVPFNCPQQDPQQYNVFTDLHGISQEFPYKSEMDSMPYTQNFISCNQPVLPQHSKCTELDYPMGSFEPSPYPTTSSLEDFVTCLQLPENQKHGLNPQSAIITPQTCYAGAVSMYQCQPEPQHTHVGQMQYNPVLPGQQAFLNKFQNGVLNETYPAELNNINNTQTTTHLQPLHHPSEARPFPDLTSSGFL
In short: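 A multiplexed format paired cell viability (CellTiter-Fluor fluorescence) with AhR-dependent luciferase output (ONE-Glo luminescence) in the same wells of HepG2 DRE-luc cells after 24 h compound exposure at 37C.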
% is set by controls: 0 for no effect and ±100 for the full control effect.

CO/C=C(/C(=O)OC)c1ccccc1Oc1cc(Oc2ccccc2C#N)ncn1
active: Potency (Aromatase (Homo sapiens)) 41.1 µM | Potency [1] 4.86 µM | Potency [3] 8.31 µM
inactive: Potency [2] | Potency [4] | Potency [5] | activity change, positive = activation [6] -64.5% | Potency [7] | outcome [8] | outcome [9] | Potency [10] | outcome [11] | Potency [12] | Potency [13] | Potency [14] | Potency [15]

COc1ccc(C(c2ccc(OC)cc2)C(Cl)(Cl)Cl)cc1
inactive: Potency (Aromatase (Homo sapiens)) | Potency [16] | Potency [17] | Potency [1] | Potency [2] | Potency [3] | Potency [4] | Potency [5] | activity change, positive = activation [6] -35.3% | Potency [7] | outcome [9] | Potency [10] | outcome [11] | Potency [13] | Potency [14] | Potency [15]

Oc1c(I)cc(I)cc1I
inactive: Potency [5] | Potency [18] | activity change, positive = activation [6] -24.5% | Potency [7] | outcome [8] | outcome [9] | Potency [10] | outcome [11] | Potency [12] | Potency [13] | Potency [14] | Potency [15]

O=C(c1ccccc1)C(Cl)Cl
inactive: Potency [5] | Potency [18] | activity change, positive = activation [6] -27.3% | Potency [7] | outcome [8] | outcome [9] | Potency [10] | outcome [11] | Potency [12] | Potency [13] | Potency [14] | Potency [15]
active: Potency [16] 24.3 µM

Brc1c2ccccc2c(Br)c2ccccc12
inactive: activity, negative = inhibition (Aromatase (Homo sapiens)) 2.07% [at 8.47 µM] | activation [19] -3.68% [at 8.47 µM] | activity, negative = inhibition [16] 4.27% [at 8.39 µM] | activation (H2AX phosphorylation) [18] -2.5% [at 14 µM] | activity, negative = inhibition [12] 0.841% [at 10.5 µM] | activity change, negative = inhibition [13] 0.273% [at 10.5 µM] | activity change, negative = inhibition [14] 6.02% [at 10.5 µM] | activity change, negative = inhibition [15] 1.07% [at 10.5 µM]

Cc1ccc2nc3sc(=O)sc3nc2c1
inactive: activity, negative = inhibition [16] 10.1% [at 19 µM] | activation (H2AX phosphorylation) [18] -0.108% [at 31.6 µM] | cytotoxicity [7] 0.753% [at 15.8 µM] | activity change, negative = inhibition [8] -12.7% [at 19 µM] | activity change [9] 2.66% [at 18.9 µM] | caspase activation [10] 0.305% [at 19 µM] | caspase-3/7 activation [11] -0.994% [at 19 µM] | activity, negative = inhibition [12] -0.0538% [at 23.6 µM] | activity change, negative = inhibition [13] 0% [at 23.6 µM] | activity change, negative = inhibition [14] 1.71% [at 23.8 µM] | activity change, negative = inhibition [15] -0.324% [at 23.6 µM]

CC(c1ccccc1)(c1ccc(O)cc1)c1ccc(O)cc1
inactive: Potency [5] | activity change, positive = activation [6] -53.1% | Potency [7] | outcome [8] | outcome [9] | outcome [11] | Potency [12] | Potency [14] | Potency [15]

c1ccc2c(c1)Sc1ccccc1N2CC1CN2CCC1CC2 (stereo not drawn)
inactive: Potency [19] | Potency [5] | activity change, positive = activation [6] -49.8% [at 42.5 µM] | Potency [7] | outcome [8] | outcome [9] | outcome [11] | Potency [12] | Potency [13] | Potency [14] | Potency [15]
active: Potency [16] 29.8 µM

COc1cc(OC)c(OC)cc1C=O
inactive: Potency [17] | Potency [1] | Potency [2] | Potency [3] | Potency [4] | Potency [5] | activity change, positive = activation [6] -39.3% | Potency [7] | outcome [8] | outcome [9] | Potency [10] | outcome [11] | Potency [12] | Potency [13] | Potency [14] | Potency [15]
active: Potency (Aromatase (Homo sapiens)) 44.4 µM

OC(Cc1ccccc1Cl)(Cn1[nH]cnc1=S)C1(Cl)CC1 (stereo not drawn)
inactive: Potency [16] | Potency [18] | Potency [7] | outcome [8] | outcome [9] | Potency [10] | outcome [11] | Potency [12] | Potency [13] | Potency [14]

CNC(=O)Oc1cc(C)c(SC)c(C)c1
inactive: Potency [7] | outcome [8] | outcome [9] | Potency [10] | outcome [11]
active: Potency [18] 63.5 µM | Potency [12] 3.17 µM | Potency [13] 3.56 µM | Potency [14] 1.59 µM | Potency [15] 22.4 µM

CC(C)(C)c1cc(C(C)(C)C)c(O)c(C(C)(C)C)c1
active: Potency [18] 101 µM
inactive: Potency (Aromatase (Homo sapiens)) | Potency [19] | Potency [10] | Potency [12] | Potency [13] | Potency [14] | Potency [15]

O=C(Nc1ccccc1-c1ccc(Cl)cc1)c1cccnc1Cl
inactive: Potency [19] | Potency [16] | Potency [17] | Potency [1] | Potency [2] | Potency [3] | Potency [4] | Potency [5] | Potency [18] | activity change, positive = activation [6] -31.8% | outcome [8] | outcome [9] | Potency [10] | outcome [11] | Potency [12] | Potency [13] | Potency [14] | Potency [15]
active: Potency [7] 41.2 µM

CCC(C)=O
inactive: Potency (Aromatase (Homo sapiens)) | Potency [16] | Potency [18] | activity change, positive = activation [6] -6.3% | Potency [12] | Potency [13] | Potency [14] | Potency [15]

Nc1ccc([N+](=O)[O-])cc1
inactive: Potency (Aromatase (Homo sapiens)) | Potency [2] | Potency [3] | Potency [4] | Potency [18] | activity change, positive = activation [6] -29.9% | Potency [7] | outcome [8] | outcome [9] | outcome [11] | Potency [12] | Potency [13] | Potency [14] | Potency [15]

CN1CSC(=S)N(C)C1
inactive: Potency [19] | Potency [5] | activity change, positive = activation [6] -78.8% and -76.3% | Potency [7] | outcome [8] | outcome [9] | outcome [11] | Potency [12] | Potency [13] | Potency [14] | Potency [15]
active: Potency (Aromatase (Homo sapiens)) 4.83 µM and 3.85 µM | Potency [18] 4.48 µM | Potency [10] 7.66 µM

OCC(c1ccc(Cl)cc1)c1ccc(Cl)cc1
inactive: Potency [19] | Potency [18] | Potency [7] | outcome [8] | outcome [9] | outcome [11] | Potency [12] | Potency [13] | Potency [14]
active: Potency (Aromatase (Homo sapiens)) 30.6 µM | Potency [16] 43.3 µM
